# Laboratory results reported in PubChem BioAssay (NCI).
# This is part of a sample that, as a whole, favours compounds with a hit. Of some 83,000 tested, about 20% had one in any assay.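 Testing used 96-well plates and a 48-hour single-concentration exposure. Example: -40 means 40% of the starting cells died.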 Values without a mark were called inactive. Calls of active or inactive are those of the source. Rule for the calls: active = growth percent below 10; inactive = the rest.
# Assays:
# Test in all cases: NCI-60 one-dose screen, 48 h (100 = growth as untreated, 0 = no growth, -100 = all killed)
# HCT-15 colon = conditions: 10 µM unless noted
# HT29 colon = conditions: 10 µM unless noted
# SNB-75 CNS = conditions: 10 µM unless noted
# SNB-19 CNS = conditions: 10 µM unless noted
# U251 CNS = conditions: 10 µM unless noted
# PC-3 prostate = conditions: 10 µM unless noted
# SK-MEL-5 melanoma = conditions: 10 µM unless noted
# UACC-62 melanoma = conditions: 10 µM unless noted
# LOX IMVI melanoma = conditions: 10 µM unless noted
# SK-MEL-28 melanoma = conditions: 10 µM unless noted
# SK-MEL-2 melanoma = conditions: 10 µM
# EKVX NSCLC = conditions: 10 µM unless noted
# UO-31 renal = conditions: 10 µM unless noted
# TK-10 renal = conditions: 10 µM unless noted
# ACHN renal = conditions: 10 µM unless noted
# CAKI-1 renal = conditions: 10 µM unless noted
# MOLT-4 leukemia = conditions: 10 µM unless noted
# SN12C renal = conditions: 10 µM unless noted
# A498 renal = conditions: 10 µM unless noted
# CCRF-CEM leukemia = conditions: 10 µM unless noted
SMILES,growth (HCT-15 colon),growth (HT29 colon),growth (SNB-75 CNS),growth (SNB-19 CNS),growth (U251 CNS),growth (PC-3 prostate),growth (SK-MEL-5 melanoma),growth (UACC-62 melanoma),growth (LOX IMVI melanoma),growth (SK-MEL-28 melanoma),growth (SK-MEL-2 melanoma) [%],growth (EKVX NSCLC),growth (UO-31 renal),growth (TK-10 renal),growth (ACHN renal),growth (CAKI-1 renal),growth (MOLT-4 leukemia),growth (SN12C renal),growth (A498 renal),growth (CCRF-CEM leukemia)
COc1ccc2c(c1OC)C(=O)O[C@@H]2[C@H]1c2c(c(C#CC#Cc3ccc(F)c(F)c3)c3c(c2OC)OCO3)CCN1C,56.8%,92.3%,89.6%,103%,88.4%,50.8%,66.2%,69.5%,90.9%,96.3%,91.8,90.3%,70.5%,95.3%,95%,86.6%,89%,,,
Cc1cccc(Cl)c1NC(=O)c1cnc(Nc2cc(N3CCOCC3)cc(S(C)(=O)=O)c2)s1,43.3%,-68% (active),-50.1% (active),40.5%,50%,44.3%,57.9%,41.3%,-58.4% (active),52.6%,,27.7%,2.76% (active),-64.6% (active),-2.99% (active),-27.7% (active),24.8%,28.6%,-13.6% (active),72.7%
Clc1ccc(/C=C/c2cc(N3CCOCC3)c3cc(Cl)c(Cl)cc3n2)cc1,97.4%,93.1%,69.7%,108%,81.4%,37.2%,93.9%,98.6%,99.6%,105%,104,,12.5%,92.8%,,78.6%,1.45% (active),20.1%,67.7%,4.25% (active)
Nc1cc2c(cc1Br)-c1c(C(=O)O)cccc1C2O (configuration not stated),108%,106%,90.2%,99.5%,97.4%,82.2%,99.9%,90.9%,95.8%,102%,131,88.3%,102%,117%,,,115%,,129%,124%
CN(C)C1CCN(C(=O)c2ccc(NC(=O)Nc3ccc(-c4nc(N5CCOCC5)nc(N5CCOCC5)n4)cc3)cc2)CC1,74.1% [2.5 µM],-2.55% [2.5 µM] (active),-51.7% [2.5 µM] (active),1.85% [2.5 µM] (active),-10.5% [2.5 µM] (active),3.75% [2.5 µM] (active),-39.1% [2.5 µM] (active),-58.9% [2.5 µM] (active),0.487% [2.5 µM] (active),-27.6% [2.5 µM] (active),,40.3% [2.5 µM],32.2% [2.5 µM],-9.03% [2.5 µM] (active),55.6% [2.5 µM],10.2% [2.5 µM],-7.96% [2.5 µM] (active),3.23% [2.5 µM] (active),-54.1% [2.5 µM] (active),9.68% [2.5 µM] (active)
O=C(Cn1ccc2ccccc21)Nc1ccc(-c2nc3ccccc3s2)cc1,110%,115%,93.8%,98.6%,97.6%,98%,98.6%,95%,91.3%,114%,,107%,92.4%,104%,111%,100%,94.5%,101%,99.1%,97%
O=C(NC[C@H](O)CO)c1ccncc1Nc1ccc(I)cc1F,43.9%,8.1% (active),73.4%,51.5%,55.3%,86.4%,44.5%,-7.65% (active),25.2%,-12.7% (active),,45.1%,35.1%,40.5%,41.4%,32.7%,90.3%,60.3%,-21.9% (active),102%
CCOc1cc2ncc(C#N)c(Nc3ccc(OCc4ccccn4)c(Cl)c3)c2cc1NC(=O)/C=C/CN(C)C,-0.289% (active),-54.5% (active),34.1%,-44.2% (active),3.18% (active),9.27% (active),14.8%,-64.1% (active),-67.8% (active),-79.5% (active),,20.7%,-85% (active),5.99% (active),-56% (active),5.2% (active),19.9%,-62.8% (active),34.7%,3.88% (active)
Cc1cc(Nc2ncnc3ccc(NC4=NC(C)(C)CO4)cc23)ccc1Oc1ccn2ncnc2c1,47.9%,5.46% (active),39%,44.3%,36.2%,41.3%,19.2%,14.3%,11.2%,12.9%,,41.6%,14.9%,1.72% (active),21.1%,13.8%,16.7%,33.1%,-16% (active),11.7%
COc1ccc(S(=O)(=O)N(C(C)=O)c2ccccc2/C=C/c2cc[n+]([O-])cc2)cc1,17.9%,1.49% (active),4.75% (active),25.4%,9.19% (active),17.9%,7.61% (active),37.1%,18%,45.4%,,31.8%,50%,49.2%,42.5%,32.7%,22.5%,32.4%,1.32% (active),16.4%
C=CC(=O)Nc1cc2c(Nc3ccc(F)c(Cl)c3)ncnc2cc1C#CC(C)(C)N1CCN(C)CC1,-78% (active),-70.4% (active),-99.8% (active),-98.9% (active),-94.8% (active),-87.4% (active),-98.4% (active),-94.6% (active),-91.4% (active),-96.9% (active),,-93% (active),-99.8% (active),-97.5% (active),-100% (active),-99.8% (active),-23.1% (active),-87.7% (active),-96.3% (active),-11.5% (active)
CC(=Nc1ccccc1)C1=C(O)C(Cc2ccccc2)NC1=O (configuration not stated),5.57% (active),-0.116% (active),19.1%,16.4%,15.5%,5.74% (active),-43.3% (active),24.6%,18.5%,37.8%,26.9,23.3%,43.6%,54.2%,40.8%,,0.239% (active),,,-10.9% (active)
COc1cc(CCc2cc(NC(=O)c3ccc(N4C[C@@H](C)N[C@@H](C)C4)cc3)n[nH]2)cc(OC)c1,53.5%,4.25% (active),6.83% (active),83.4%,45.2%,47.2%,17.3%,45.4%,-30.9% (active),35.7%,,84.7%,9.25% (active),57.6%,39.5%,20.4%,10.6%,31.1%,-1.03% (active),29.6%
Cc1c(N)ccc(-c2ccc(N)c(C)c2S(=O)(=O)O)c1S(=O)(=O)O,111%,111%,101%,112%,106%,98.4%,110%,105%,98.6%,115%,,111%,88%,98.6%,108%,116%,102%,106%,100%,102%
Cn1ccnc1C(=O)/C=C/c1ccc(CC(=O)Nc2ccc(Br)cc2)cc1,5.5% (active),0.238% (active),8.2% (active),11.4%,5.83% (active),23%,62.9%,33%,7.81% (active),92.3%,,22.6%,22.7%,49.5%,40.3%,34.9%,2.44% (active),1.07% (active),73.8%,11.9%
CO[C@@H](C)Cn1c(=O)n(C)c2cnc3ccc(-c4cncc(C(C)(C)O)c4)cc3c21,7.42% (active),2.26% (active),-41.8% (active),8.17% (active),2.44% (active),7.66% (active),-96.5% (active),-37.6% (active),-33.8% (active),-8.17% (active),,4.47% (active),-18.6% (active),-49.6% (active),3.66% (active),-15.5% (active),-8.71% (active),14.5%,-55.5% (active),10.4%
